Assay results taken from the supplement of paper PMC6555819.

How the values were obtained:
Experiment in all cases: PBM binding z-score (relative to random genomic background probes); higher = stronger binding; sequences stand for … in GC…GCGATTGACAGCGTAGAATGAAGG
[1] = system: FXR:RXRa (NR concentration 270 nM, RXRa partner concentration 90 nM)
In short: (§1)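 Antibodies against each partner of ligand-free nuclear receptor dimers (one per run) detected binding on custom Agilent 4×180K protein-binding microarrays after 1 h incubation. The double-stranded probes had 34-nt variable regions carrying direct-repeat seeds, single-nucleotide variants, half-site ablations and random human genomic background sequences. Binding z-scores, from regression-normalized fluorescence, use the random background probes as reference.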

[2] = system: LXRa:RXRa (NR concentration 270 nM, RXRa partner concentration 90 nM)
In short: as §1

[3] = system: LXRa homodimer (NR concentration 270 nM)
In short: as §1

[4] = system: LXRb:RXRa (NR concentration 270 nM, RXRa partner concentration 90 nM)
In short: as §1

[5] = system: LXRb homodimer (NR concentration 270 nM)
In short: as §1

[6] = system: PPARa:RXRa (NR concentration 270 nM, RXRa partner concentration 90 nM)
In short: as §1

[7] = system: PPARg:RXRa (NR concentration 180 nM, RXRa partner concentration 90 nM)
In short: as §1

[8] = system: PPARg:RXRa 270nM:90nM, anti-RXR (NR concentration 270 nM, RXRa partner concentration 90 nM)
In short: as §1

[9] = system: PPARg:RXRa 30nM:10nM, anti-RXR (NR concentration 30 nM, RXRa partner concentration 10 nM)
In short: as §1

[10] = system: PPARg:RXRa 90nM:30nM, anti-RXR (NR concentration 90 nM, RXRa partner concentration 30 nM)
In short: as §1

Sequence | PBM binding z-score [1] | PBM binding z-score [2] | PBM binding z-score [3] | PBM binding z-score [4] | PBM binding z-score [5] | PBM binding z-score [6] | PBM binding z-score [7] | PBM binding z-score [8] | PBM binding z-score [9] | PBM binding z-score [10]
ACTAGCAGGACAAGTTTGGGTCACTCAAACAAAG | 0.14 | 0.146 | -0.00824 | 0.621 | -0.0447 | 1.36 | 0.27 | 0.0968 | -0.0869 | -0.0203
TTACCAAGGTGCAGGTCGTTGATCCCTCTGTAGA | 0.967 | 1.17 | 0.154 | 0.819 | -0.626 | 0.827 | -0.238 | 0.806 | 0.416 | 0.733
CCGACTGGGGCAAGGTAACCATAACGCACAGCCA | -0.249 | -0.173 | -0.437 | -0.227 | -0.817 | 0.552 | 1.47 | 1.14 | -0.222 | 0.712
ACGAGCAGGCCAAGGGTCACTCAAGATTAGTCCG | 2.54 | 2.98 | 0.215 | 2.7 | -0.627 | 4.15 | 5.95 | 6.33 | 3.74 | 5.66
CAAACTATGTCACAGAGGTCAAAGTCCGTGCGTA | 5.6 | 5.73 | 5.85 | 5.11 | 2.14 | 5.51 | 6.2 | 6.01 | 3.36 | 5.69
GCGACTGGGGCAAAGCAGGTTAACATAAGGTTGG | 0.921 | 0.436 | -0.346 | 0.261 | -1.01 | 1.41 | 1.62 | 1.19 | 0.0162 | 0.614
CCTATTAGTTGACTATAAGGGCAACCGAAGCTCG | 0.392 | 0.149 | 0.0612 | 0.294 | 0.219 | 0.121 | 0.445 | 0.0483 | 0.0994 | -0.284
ATCTCTAGGTAAGAGTTCAGTGAATCCCGAGGAT | 0.291 | 1.13 | 0.982 | 0.873 | 0.69 | 3.22 | 5.23 | 6.11 | 4.98 | 6.44
ACTATTAGATGACTTAGGGCAACCGATACGACGC | 0.344 | 0.353 | 0.702 | 0.165 | 1.14 | 0.0577 | 1.25 | 0.22 | 0.441 | 0.295
GCTAGTTGGTTAGTAAAAGGTCACACACCGGTCG | 2.97 | 4.33 | 4.85 | 4.1 | 1.08 | 4.6 | 2.08 | 3.55 | 1.87 | 3.47
TCTCGGAGGACACGAAGGTTAGAGCTTTCCAGAG | 0.31 | -0.0717 | -0.684 | -0.246 | -1.26 | 0.397 | -0.0287 | 1 | 2.15 | 1.58
ATCTCTAGGTAGCAAGTTCAGTGAAAGAGAGGAC | 0.337 | 0.333 | 0.238 | 0.0819 | 0.153 | 0.475 | 0.327 | 0.887 | 0.0265 | 0.756
CTACCAAGGTAAACAAGGTCGTTGATTACTATTC | 0.877 | 1.37 | 0.268 | 1.56 | -0.376 | 1.57 | 0.314 | 0.42 | -0.128 | 0.258
TTACCAAGGTGAAGGTCTTTGATCCCTCTGTAGA | 0.557 | 0.55 | -0.405 | 0.371 | -0.742 | 1.64 | 1.37 | 2.45 | 0.89 | 2.12
CGAACTAGGTCAAGGACAGCGAATCTCCGCACGC | 3.45 | 2.27 | 0.194 | 1.27 | -0.45 | 4.72 | 7.46 | 6.26 | 3.42 | 5.68
AGAACGAGGGCACGCTGAGTTGATAGGAGAGTAG | 0.875 | 0.502 | -0.34 | 0.213 | -0.689 | 2.07 | 2.14 | 1.82 | 0.367 | 1.14
ATATGTAGGTTAGCTGGTGTCATTCAGACTAGGC | 0.789 | 1.83 | -0.106 | 0.765 | 0.392 | 2.74 | 3.47 | 2.8 | 0.962 | 2.2
CCTTACGGGTCACTGACAGATTATAGCATTTGGA | 5.42 | 3.4 | 0.418 | 3.31 | 0.248 | 5.28 | 4.31 | 4.42 | 1.59 | 3.46
ATCTCTAGGTAAGACTCAGTTCAGTGAGGAACGC | 0.151 | 0.565 | 0.658 | -0.0789 | 0.649 | 0.134 | 0.166 | 0.25 | 0.0695 | 0.181
TCTTGTACATCAACAGGAGGTTAAGAAAGATCGA | 0.517 | 1.37 | 0.452 | 1.13 | 0.442 | 1.16 | 0.195 | 1.36 | 3.01 | 1.9
CCTACTGGGTCAAGGTCATTGATCAGTCAAAGCA | 6.14 | 5.13 | 2.13 | 4.83 | 0.0227 | 6.04 | 8.59 | 7.05 | 5.09 | 6.81
CGAAATAGGTCAAGGACAGTGAATCTCCGCACGC | 5.6 | 4.09 | 0.715 | 3 | 0.676 | 5.27 | 7.22 | 6.58 | 4.2 | 6.39
CCTACTGGGCAAAGGTCATTGATCAGTCAAAGCA | 4.96 | 5.6 | 3.49 | 4.8 | 0.805 | 5.63 | 8.03 | 7.54 | 5.9 | 7.6
